# Experimental data from PubChem BioAssay AID1822 (The Scripps Research Institute Molecular Screening Center, 2009).
# The campaign covered roughly 290,000 compounds. About 3,500 (1.2%) were called active. This is one part of a sample in which actives are shown more often than they occur.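 How the source made its calls: active means inhibition above the campaign mean inhibition over all tested compounds plus 3 SD (cut at about 28% in these data); inactive means the rest.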
# Tested on: M18 aspartyl aminopeptidase (Plasmodium falciparum 3D7)
# Experiment: PfM18AAP inhibitors, malaria aminopeptidase, primary screen, biochemical, QFRET, recombinant enzyme (AID 1822);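 further: 0% = plate median of test compound wells and 100% = 2 mM ZnCl2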
# Conditions: H-Glu-NHMec fluorogenic cleavage, at 7.35 µM, stronger effect = higher value
row,Structure (SMILES),inhibition
1,O=C(c1ccccc1F)N1CCN(S(=O)(=O)c2ccc(Br)cc2)CC1,1.79% (inactive)
2,Cc1nnc(N/N=C/c2cccs2)[nH]c1=O,0.78% (inactive)
3,CC(C)C1Cc2c(sc3c2c(=O)n(-c2ccccc2)c2nncn32)CO1 (stereo not drawn),9.11% (inactive)
4,CC(C)CN(CC(C)C)CC(O)CN(c1ccccc1)S(=O)(=O)c1ccccc1[N+](=O)[O-] (stereo not drawn),2.89% (inactive)
5,O=C(CSc1ncn[nH]1)Nc1nsc(-c2ccccc2)n1,34.3% (active)
6,COc1ccc(CNc2nc3c(c(=O)[nH]c(=O)n3C)n2Cc2ccccc2)cc1,7.49% (inactive)
7,Cc1ccc(NC(=O)Nc2cccc(C(F)(F)F)c2)nc1,-4.58% (inactive)
8,CC(C)(C)c1nnc(N/N=C/c2ccc(O)cc2)n(N)c1=O,44.5% (active)
9,O=c1c2cc([N+](=O)[O-])ccc2nc2n1CCC2,3.84% (inactive)
10,O=C(NNC(=O)c1ccco1)Nc1ccccc1,48.6% (active)
11,COC(=O)C1[C@H]2SC(C)(C)C(C(=O)OC)N2C(=O)N1Cc1nc2ccccc2s1 (stereo partly drawn),2.76% (inactive)
12,CC(=O)c1ccc(NC(=O)c2ccc(-n3cncn3)c([N+](=O)[O-])c2)cc1,-11.7% (inactive)
13,CCOC(=O)c1c(-c2ccccc2)oc2cc(Br)c(O)cc12,-7.24% (inactive)
14,Cc1nc(N2CCOCC2)c2c(C)c(C(=O)Nc3ccc(C(F)(F)F)cc3)sc2n1,-14.6% (inactive)
15,Cc1cc(-c2n[nH]c(=S)n2/N=C/c2ccco2)n[nH]1,6.34% (inactive)
16,CCOc1ccc(OCC)c(NC(=O)CCS(=O)(=O)c2ccc(C)cc2)c1,-4.08% (inactive)
17,Cc1nc2sc(C(=O)c3ccccc3)c(N)c2c2c1CCCC2,1.45% (inactive)
18,CCC(CC)c1nnc(NC(=O)C2CCN(C(=O)c3ccco3)CC2)s1,31.2% (active)
19,COc1ccc2c(c1)C(C)=CC(C)(C)N2C(=O)Nc1ccccc1,34.2% (active)
20,Cc1ccc(-n2c(C)cc(/C=C(\C#N)C(=O)NCC3CCCO3)c2C)cc1 (stereo not drawn),-10.2% (inactive)
21,CN(C)S(=O)(=O)c1ccc2oc(SCC(=O)Nc3ccccc3F)nc2c1,2.13% (inactive)
22,O=C(Nc1nnc(C2COc3ccccc3O2)o1)c1ccc(F)cc1 (stereo not drawn),5.07% (inactive)
23,O=C1C(=O)N(CCCO)C(c2ccccc2)/C1=C(\O)c1ccc(Br)cc1 (stereo not drawn),-0.04% (inactive)
24,O=C(Cc1ccccc1)Nc1ccc(NC(=O)c2cccnc2)cc1,-1.2% (inactive)
25,CSc1ccc(S(=O)(=O)N2CCC(C(=O)NCCc3ccccc3)CC2)cc1,0.01% (inactive)
26,Cc1csc(NC(=O)NC2(C(F)(F)F)Oc3ccccc3O2)n1,70.8% (active)

row,Structure (SMILES),inhibition
1,CC1CCN(C(=O)c2ccc3c(c2)NC(=O)CN3)CC1,31.9% (active)
2,CCCc1nnc(NC(=O)CCC(=O)N2CCN(S(=O)(=O)c3ccc(OC)cc3)CC2)s1,3.89% (inactive)
3,Cc1ccc(OCC(=O)Nc2nnc(-c3ccco3)s2)cc1,-1.67% (inactive)
4,CC1CC2=C(CC1/C=N/NC(N)=S)C(C)(C)CCC2 (stereo not drawn),30.5% (active)
5,C=CCn1c(SCc2ccccc2)nc2c1c(=O)[nH]c(=O)n2C,-4.12% (inactive)
6,O=C(Cn1nc([N+](=O)[O-])nc1Br)NC1CCCCC1,0.92% (inactive)
7,Cc1ccc(S(=O)(=O)CC(=O)NC(C)c2ccccc2)cc1 (stereo not drawn),-6.39% (inactive)
8,CC(C)(C)OC(=O)NNc1c2ccccc2nc2ccccc12,29.7% (active)
9,O=C(Nc1ccc(C(=O)NCc2ccccc2Cl)cc1)C1=CSCCO1,2.51% (inactive)
10,CCn1c2ccc(F)cc2c2nnc(SCCN3CCOCC3)nc21,10.1% (inactive)
11,COc1ccc(NC(=O)CN(C)C(=O)CNC(=O)C2CCCCC2)cc1,5.81% (inactive)
12,Cc1nnc(N/N=C/c2ccccn2)[nH]c1=O,8.17% (inactive)
13,Nc1nnn(CC(=O)N/N=C/c2ccc(O)cc2)n1,7.09% (inactive)
14,CCn1c(SCC(=O)NC2CC2)nnc1-c1ccncc1,-8.99% (inactive)
15,CCc1ccc(Nc2nnc(SCC(=O)c3ccc4c(c3)NC(=O)CO4)s2)cc1,3.56% (inactive)
16,O=C(N/N=C/c1ccc(O)c(O)c1)C1c2ccccc2Oc2ccccc21,66.5% (active)
17,CC1CCN(C(=O)C2CCN(S(=O)(=O)N3CCC4(CC3)OCCO4)CC2)CC1,-6.53% (inactive)
18,O=C(CSc1nc2ccc([N+](=O)[O-])cc2[nH]1)c1ccc(Cl)cc1,3.49% (inactive)
19,CC(C)c1ccc(NC(=S)NC2CC3C=CC2C3)cc1 (stereo not drawn),-6.48% (inactive)
20,ClC1(Cl)CC1CSc1ncn[nH]1 (stereo not drawn),34.4% (active)
21,Nc1ccc2nc3c(=O)[nH]c(=S)[nH]c3nc2c1,28.9% (active)
22,Cc1ccc(CNC(=O)[C@@H](NC(=O)Cc2ccccc2)C(C)C)cc1,5.66% (inactive)
23,O=C(CSc1nc2ccccc2[nH]1)Nc1nc(-c2ccccc2)c(-c2ccccc2)o1,1.21% (inactive)
24,CCOC(=O)c1c(N)sc2c1CCCC2=O,13.3% (inactive)
25,O=C(O)CC(CC(=O)N1CCOCC1)c1ccccc1 (stereo not drawn),-1.93% (inactive)
26,COc1cccc(C2Nc3cccc4cccc(c34)N2)c1,-7.19% (inactive)

row,Structure (SMILES),inhibition
1,COc1cc(C2C(C(=O)c3ccco3)=C(O)C(=O)N2c2cc(C)on2)ccc1OCc1ccccc1 (stereo not drawn),1.75% (inactive)
2,OCCN1CCN(c2nnc(-c3ccccc3)c3ccccc23)CC1,4.34% (inactive)
3,O=C(NNC(=O)C1CCCC1)c1ccc(F)cc1,3.26% (inactive)
4,Cc1cc(N/N=C/c2ccccc2F)c2ccccc2n1,3.64% (inactive)
5,COc1cc(C(=S)N2CCOCC2)cc(OC)c1OC(=O)c1cc([N+](=O)[O-])cc([N+](=O)[O-])c1,8.8% (inactive)
6,C[C@H](NC(=O)c1nc[nH]c1C(=O)NCC(=O)OC(C)(C)C)c1ccccc1,1.03% (inactive)
7,Cc1cc(C)nc(NS(=O)(=O)c2ccc(N3C(=O)C4CCCCC4C3=O)cc2)n1 (stereo not drawn),-7.47% (inactive)
8,COc1ccccc1-c1nnc(SCC(=O)Nc2ccccc2)o1,17.1% (inactive)
9,Cc1ccnc(N2CCCC(C(=O)NC3CC3)C2)n1 (stereo not drawn),0.97% (inactive)
10,CCOc1cc(C(=O)O)ccc1OCCOc1ccccc1,9.32% (inactive)
11,O=C(CCN1c2ccccc2Sc2ccccc21)Nc1ccccc1,6.09% (inactive)
12,CSCCC(NS(=O)(=O)c1ccc(C)cc1)C(=O)N1CCCC1 (stereo not drawn),-2.59% (inactive)
13,CC(C)(C)c1ccc(CN2C(=O)c3ccccc3S2(=O)=O)cc1,7.13% (inactive)
14,NC(=O)N/N=C\c1cccs1,1.75% (inactive)
15,O=C(Cc1ccccc1)NC(=S)Nc1ccc(N2CCCCC2)cc1,-3.44% (inactive)
16,CCOc1ccc(/C=N\NC(=O)c2c(C)nc3cc(C)ccn23)cc1,-0.74% (inactive)
17,CCOc1ccc(/C=N/NC(=O)CSc2ccccn2)cc1O,-7.37% (inactive)
18,Cc1ccsc1C(=O)N[C@@H](C)c1nnc2ccccn12,-8.31% (inactive)
19,O=C(Nc1cccc(Cl)c1)C1CCCN(c2cnccn2)C1 (stereo not drawn),-0.72% (inactive)
20,COC(=O)c1c(NC(=O)C2CC(C)=C(C)CC2C(=O)O)sc2c1CCCCC2 (stereo not drawn),-0.05% (inactive)
21,O=c1oc2ccccc2cc1-c1cn(-c2ccccc2)c(=S)[nH]1,11.4% (inactive)
22,CC(=O)N1c2ccc(S(=O)(=O)NCCC(=O)N(C)C3CCCCC3)cc2CC1C (stereo not drawn),0.68% (inactive)
23,ONC(=Nc1ccc(Cl)cc1)c1ccccc1Cl,18.2% (inactive)
24,Cc1ccccc1Nc1nc(-c2cccnc2)cs1,1.18% (inactive)
25,CC1CCN(C(=S)c2ccc(-c3ccc(Cl)cc3Cl)o2)CC1,4.16% (inactive)
26,CC/C(C)=N/Nc1nc2sc3c(c2c(=O)[nH]1)CC(C)(C)OC3,48.8% (active)

row,Structure (SMILES),inhibition
1,CCOc1cc(/C=N/NC(=O)CN2CCCCC2)ccc1O,-2.78% (inactive)
2,COc1ccc(-c2csc(Nc3ccc(O)cc3)n2)cc1,28.1% (active)
3,CCC1(CC)Cc2ccccc2-c2nc(CCl)[nH]c(=O)c21,2.03% (inactive)
4,COc1cccc(/C=N/Nc2cc(C)nc(-c3ccccc3O)n2)c1O,52.7% (active)
5,COc1ccc(Cc2nnc(N/N=C/c3ccccc3O)[nH]c2=O)cc1OC,54.3% (active)
6,CC(C)(C)C(=O)NNC(=O)c1ccc(Oc2cc(Cl)cc(Cl)c2)o1,7.33% (inactive)
7,Cc1cc(C)n2nc(CNS(=O)(=O)c3c(F)c(F)c(F)c(F)c3F)nc2n1,2.95% (inactive)
8,Cc1cc(=O)[nH]c(S)c1C#N,31.9% (active)
9,COc1ccc2c(CC(=O)N3CCc4cc(OC)c(OC)cc4C3)coc2c1,3.64% (inactive)
10,O=C(O)c1cccc(NC(=S)N/N=C/c2c[nH]c3ccccc23)c1,38.5% (active)
11,CCCN1Cc2cccc(C(=O)Nc3ccc(S(=O)(=O)N4CCCCCC4)cc3)c2C1=O,3.06% (inactive)
12,Cc1ccc(C)c(N2CCN(C(=O)CCCCCn3c(=S)[nH]c4ccc(N5CCOCC5)cc4c3=O)CC2)c1,5.1% (inactive)
13,CCOc1ccc(-n2c(O)c(/C=N/Nc3nnc(C)c(=O)[nH]3)c3ccccc3c2=O)cc1,34% (active)
14,CCc1[nH]nc(C(=O)N2CCCC(CO)(Cc3ccc(F)cc3F)C2)c1C (stereo not drawn),-13.6% (inactive)
15,CN1CCN(S(=O)(=O)c2ccc(NC(=S)NC(=O)C3CC3)cc2)CC1,3.06% (inactive)
16,CCOc1ccccc1NC(=O)CCc1nnc2ccc(NCc3ccco3)nn12,21.1% (inactive)
17,CC1CCN(C(=O)/C(=C\c2ccccc2)NC(=O)c2ccccc2)CC1,-0.48% (inactive)
18,CC(=O)Nc1ccc(NC(=O)CC2CCCC2)cc1,-1.31% (inactive)
19,O=C(CSc1ncn[nH]1)Nc1ccnc2ccccc12,71.8% (active)
20,COCCNC(=O)C1CCN(C(=O)C2CC(=O)N(c3ccc(C)cc3)C2)CC1 (stereo not drawn),-4.37% (inactive)
21,O=C1CC(c2ccccc2)=NN1c1ccc([N+](=O)[O-])cc1,0.8% (inactive)
22,NC(=O)c1c(Nc2nc3c(F)cccc3s2)sc2c1CCCC2,49.1% (active)
23,CC(C)CNC(=O)C(=O)NCC(c1ccc2c(c1)OCO2)N1CCOCC1 (stereo not drawn),-5.45% (inactive)
24,O=C(CN1C(=O)CSC1=O)N1CCCC(Nc2ccc(F)cc2)C1 (stereo not drawn),-12.5% (inactive)
25,CSc1ccc(CNC(=O)c2ccc(NC(=O)C3=CSCCO3)cc2)cc1,6.37% (inactive)
